Laboratory results from PubChem BioAssay (NCI).
The panel holds about 79,000 compounds, 15% with a hit somewhere; the sample as a whole holds those more often. Calls of active or inactive are those of the source. Cut-off read from the data, not from the text of the source: active = growth inhibition above about 70%; inactive = the rest.

Experiments:
[1] = NCI Yeast Anticancer Drug Screen. Data for the rad52 strain (AID 147);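 note: 0% = growth of vehicle-treated control cultures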; settings: S. cerevisiae rad52 mutant growth inhibition, active compounds read high
Summary of the method: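 DNA repair-defective yeast; compound exposure; growth scored against vehicle controls.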

[2] = NCI Yeast Anticancer Drug Screen. Data for the wt1 strain (AID 149);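 note: 0% = growth of vehicle-treated wt1 cultures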; settings: S. cerevisiae wt1 strain (SPY 50644) growth inhibition, active compounds read high
Summary of the method: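 Yeast wt1 strain exposed to compounds; growth inhibition measured relative to vehicle-treated controls.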

[3] = NCI Yeast Anticancer Drug Screen. Data for the rad50EPP+ strain (AID 151);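 note: 0% = growth of vehicle-treated control cultures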; settings: S. cerevisiae rad50 mutant strain, active compounds read high
Summary of the method: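 rad50EPP+ yeast treated with test compounds. Readout: growth vs vehicle control.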

[4] = NCI Yeast Anticancer Drug Screen. Data for the mgt1 strain (AID 153); settings: S. cerevisiae mgt1 mutant growth inhibition, active compounds read high
Summary of the method: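 Growth inhibition relative to vehicle controls was scored for the mgt1 yeast strain after compound exposure.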

[5] = NCI Yeast Anticancer Drug Screen. Data for the rad50 strain (AID 155);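 note: 0% = growth of vehicle-only cultures of the same strain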; settings: S. cerevisiae rad50 strain growth inhibition, active compounds read high
Summary of the method: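 Yeast carrying a defined DNA repair defect were exposed to test compounds, and growth was compared with vehicle-treated controls to give percent inhibition.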

[6] = NCI Yeast Anticancer Drug Screen. Data for the mec2-1 strain (AID 157); settings: S. cerevisiae mec2-1 strain, active compounds read high
Summary of the method: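 Growth inhibition is read against vehicle-treated controls after compound exposure of the mec2-1 yeast strain, which is defective in DNA damage repair or cell cycle control.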

[7] = NCI Yeast Anticancer Drug Screen. Data for the rad14 strain (AID 159);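 note: 0% = growth of vehicle-treated control cultures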; settings: S. cerevisiae rad14 strain growth inhibition, active compounds read high
Summary of the method: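 Yeast cells carrying a defined DNA-repair defect were exposed to compounds, and growth inhibition was calculated relative to vehicle-treated control cultures.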

[8] = NCI Yeast Anticancer Drug Screen. Data for the sgs1 mgt1 strain (AID 161);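 note: 0% = growth of cultures given vehicle only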; settings: S. cerevisiae sgs1 mgt1 strain, active compounds read high
Summary of the method: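 Percent growth inhibition was derived by comparing compound-exposed mutant yeast with vehicle-exposed cultures. The strain carries alterations in DNA damage repair.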

[9] = NCI Yeast Anticancer Drug Screen. Data for the CLN2oe strain (AID 163);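 note: 0% = growth of vehicle-only control cultures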; settings: S. cerevisiae CLN2oe strain, active compounds read high
Summary of the method: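 Compound-treated yeast; growth vs vehicle ctrl = % inhibition. Genetically altered strain (cell-cycle control).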

[10] = NCI Yeast Anticancer Drug Screen. Data for the cln2 rad14 strain (AID 165);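 note: 0% = growth equal to vehicle treated cultures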; settings: S. cerevisiae cln2 rad14 strain, active compounds read high
Summary of the method: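 Growth inhibition, relative to vehicle-treated controls, is the read-out. The test organism is a yeast strain with defined genetic alterations, cln2 rad14.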

[11] = NCI Yeast Anticancer Drug Screen. Data for the bub3 strain (AID 167); settings: S. cerevisiae bub3 mutant strain, active compounds read high
Summary of the method: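 Compounds were applied to a genetically altered yeast strain carrying a cell-cycle control defect. Growth inhibition was scored against vehicle-treated controls.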

[12] = NCI Yeast Anticancer Drug Screen. Data for the wt2 strain (AID 169);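 note: 0% = growth of vehicle-treated yeast cultures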; settings: S. cerevisiae wt2 strain growth inhibition, active compounds read high
Summary of the method: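 Compound exposure of yeast; growth compared with vehicle controls; inhibition reported.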

[13] = NCI Yeast Anticancer Drug Screen. Data for the mlh1 strain (AID 171);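 note: 0% = growth of vehicle-treated control cultures of the same strain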; settings: S. cerevisiae mlh1 strain growth inhibition, active compounds read high
Summary of the method: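 Compounds are applied to a genetically altered yeast strain, and its growth is compared with that of vehicle-treated cultures to give percent inhibition.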

[14] = NCI Yeast Anticancer Drug Screen. Data for the sgs1 strain (AID 173);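 note: 0% = growth of vehicle-only control cultures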; settings: S. cerevisiae sgs1 mutant, active compounds read high
Summary of the method: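 Compounds applied to genetically altered yeast; growth compared with vehicle-treated cultures to give % inhibition.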

[15] = NCI Yeast Anticancer Drug Screen. Data for the mlh1 rad18 strain (AID 175); settings: S. cerevisiae mlh1 rad18 strain growth inhibition, active compounds read high
Summary of the method: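 Cells of a genetically altered yeast strain, deficient in DNA damage repair, were treated with compound. Their growth was then compared with that of vehicle-treated cultures to give inhibition.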

[16] = NCI Yeast Anticancer Drug Screen. Data for the rad18 strain (AID 177); settings: S. cerevisiae rad18 mutant growth inhibition, active compounds read high
Summary of the method: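 Compounds are applied to a repair-deficient yeast strain, and growth is compared with that of vehicle-treated cultures to give percent inhibition.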

[17] = at 5.0 µM (retest, dose inferred, filed as 0.5)
[18] = at 50.0 µM (retest, dose inferred, filed as 5.0)

Measured: growth inhibition

CCn1c(O)c(C=Nc2ccccc2)s/c1=N/Nc1nc(-c2ccccc2)cs1
active: [3]; at 100.0 µM 74% | [11]; [18] 74% | [11]; at 50.0 µM 75.5%
inactive: [1]; at 1.2 µM 12% | [1]; at 3.7 µM 5% | [1]; at 11.0 µM 10% | [1]; at 33.0 µM 4% | [1]; at 100.0 µM 20% | [2]; at 1.2 µM -87% | [2]; at 3.7 µM -1% | [2]; at 11.0 µM 0% | [2]; at 33.0 µM 0% | [2]; at 100.0 µM -3% | [3]; at 1.2 µM 7% | [3]; at 3.7 µM 19% | [3]; at 11.0 µM 32% | [3]; at 33.0 µM 54% | [4]; at 1.2 µM 0% | [4]; at 3.7 µM 10% | [4]; at 11.0 µM 18% | [4]; at 33.0 µM 21% | [4]; at 100.0 µM 24% | [5]; at 1.2 µM -2% | [5]; at 3.7 µM 6% | [5]; [17] -12% | [5]; at 11.0 µM 14% | [5]; at 33.0 µM 15% | [5]; [18] 12% | [5]; at 50.0 µM 41.7% | [5]; at 100.0 µM 11% | [6]; at 1.2 µM -6% | [6]; at 3.7 µM -1% | [6]; [17] -25% | [6]; at 11.0 µM -1% | [6]; at 33.0 µM -1% | [6]; [18] 11% | [6]; at 50.0 µM 23.8% | [6]; at 100.0 µM 2% | [7]; at 1.2 µM 0% | [7]; at 3.7 µM 6% | [7]; at 11.0 µM 9% | [7]; at 33.0 µM 7% | [7]; at 100.0 µM 1% | [8]; [17] -7% | [8]; [18] 27% | [8]; at 50.0 µM 43.5% | [9]; at 1.2 µM -6% | [9]; at 3.7 µM -11% | [9]; at 11.0 µM -7% | [9]; at 33.0 µM -9% | [9]; at 100.0 µM 17% | [10]; [17] -1% | [10]; [18] 15% | [10]; at 50.0 µM 25.3% | [11]; at 1.2 µM -5% | [11]; at 3.7 µM -3% | [11]; [17] -14% | [11]; at 11.0 µM -4% | [11]; at 33.0 µM 12% | [11]; at 100.0 µM 50% | [12]; at 1.2 µM -3% | [12]; at 3.7 µM -2% | [12]; at 11.0 µM -1% | [12]; at 33.0 µM 2% | [12]; at 100.0 µM 11% | [13]; at 1.2 µM -2% | [13]; at 3.7 µM 3% | [13]; at 11.0 µM 3% | [13]; at 33.0 µM 4% | [13]; at 100.0 µM 12% | [14]; at 1.2 µM -10% | [14]; at 3.7 µM 7% | [14]; at 11.0 µM 13% | [14]; at 33.0 µM 22% | [14]; at 100.0 µM 36% | [15]; [17] -10% | [15]; [18] 25% | [15]; at 50.0 µM 61.8% | [16]; at 1.2 µM -3% | [16]; at 3.7 µM -3% | [16]; at 11.0 µM -5% | [16]; at 33.0 µM 9% | [16]; at 100.0 µM -12%

CCOC(=O)C#Cc1ccc([N+](=O)[O-])cc1
active: [5]; at 50.0 µM 96% | [6]; at 50.0 µM 95% | [8]; [18] 72% | [10]; at 50.0 µM 96.8% | [11]; at 50.0 µM 95.5% | [15]; at 50.0 µM 96.8%
inactive: [1]; at 1.2 µM 0% | [1]; at 3.7 µM -1% | [1]; at 11.0 µM -6% | [1]; at 33.0 µM 3% | [1]; at 100.0 µM 17% | [2]; at 1.2 µM 2% | [2]; at 3.7 µM 1% | [2]; at 11.0 µM 3% | [2]; at 33.0 µM 8% | [2]; at 100.0 µM 25% | [3]; at 1.2 µM 8% | [3]; at 3.7 µM 4% | [3]; at 11.0 µM 7% | [3]; at 33.0 µM 23% | [3]; at 100.0 µM 61% | [4]; at 1.2 µM 1% | [4]; at 3.7 µM -4% | [4]; at 11.0 µM -6% | [4]; at 33.0 µM 5% | [4]; at 100.0 µM 12% | [5]; at 1.2 µM 0% | [5]; at 3.7 µM 4% | [5]; [17] 15% | [5]; at 11.0 µM 3% | [5]; at 33.0 µM 18% | [5]; [18] 50% | [5]; at 100.0 µM 46% | [6]; at 1.2 µM 4% | [6]; at 3.7 µM -5% | [6]; [17] 12% | [6]; at 11.0 µM 7% | [6]; at 33.0 µM -1% | [6]; [18] 36% | [6]; at 100.0 µM 6% | [7]; at 1.2 µM 1% | [7]; at 3.7 µM -4% | [7]; at 11.0 µM 4% | [7]; at 33.0 µM 4% | [7]; at 100.0 µM 5% | [8]; [17] 31% | [8]; at 50.0 µM 50.5% | [9]; at 1.2 µM 1% | [9]; at 3.7 µM -2% | [9]; at 11.0 µM -3% | [9]; at 33.0 µM 2% | [9]; at 100.0 µM 10% | [10]; [17] -43% | [10]; [18] -7% | [11]; at 1.2 µM -10% | [11]; at 3.7 µM -24% | [11]; [17] -10% | [11]; at 11.0 µM -1% | [11]; at 33.0 µM 1% | [11]; [18] 28% | [11]; at 100.0 µM -8% | [12]; at 1.2 µM -1% | [12]; at 3.7 µM 1% | [12]; at 11.0 µM 4% | [12]; at 33.0 µM 7% | [12]; at 100.0 µM 11% | [13]; at 1.2 µM -4% | [13]; at 3.7 µM -3% | [13]; at 11.0 µM -10% | [13]; at 33.0 µM -21% | [13]; at 100.0 µM -5% | [14]; at 1.2 µM 1% | [14]; at 3.7 µM 0% | [14]; at 11.0 µM 5% | [14]; at 33.0 µM 6% | [14]; at 100.0 µM 15% | [15]; [17] -20% | [15]; [18] 63% | [16]; at 1.2 µM -1% | [16]; at 3.7 µM -2% | [16]; at 11.0 µM 0% | [16]; at 33.0 µM 15% | [16]; at 100.0 µM 64%

O/N=C\c1c(O)ccc2ccccc12
active: [1]; at 100.0 µM 72% | [3]; at 100.0 µM 74% | [5]; [18] 74% | [5]; at 100.0 µM 71%
inactive: [1]; at 1.2 µM -4% | [1]; at 3.7 µM 0% | [1]; at 11.0 µM 7% | [1]; at 33.0 µM 31% | [2]; at 1.2 µM -2% | [2]; at 3.7 µM -5% | [2]; at 11.0 µM 0% | [2]; at 33.0 µM 5% | [2]; at 100.0 µM 22% | [3]; at 1.2 µM 2% | [3]; at 3.7 µM 10% | [3]; at 11.0 µM 19% | [3]; at 33.0 µM 54% | [4]; at 1.2 µM -4% | [4]; at 3.7 µM 1% | [4]; at 11.0 µM 1% | [4]; at 33.0 µM 7% | [4]; at 100.0 µM 52% | [5]; at 1.2 µM 1% | [5]; at 3.7 µM 3% | [5]; [17] -11% | [5]; at 11.0 µM 10% | [5]; at 33.0 µM 42% | [5]; at 50.0 µM 63% | [6]; at 1.2 µM -1% | [6]; at 3.7 µM 0%
